Experimental findings from PubChem BioAssay (NCATS) are described below.

For assay [1], the target named is Cytochrome P450 1A2 (Homo sapiens) (UniProt P05177). Kind of assay: p450-cyp1a2 (AID 410; calls by dose curve; also: potency is read from the fitted curve at half-maximal effect;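 as to activity change, negative = inhibition: -100% = full effect of reference inhibitor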). The procedure, abridged: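 Luminescent demethylation readout: Luciferin-ME (100uM, equal to Km) turned over by 20nM CYP1A2 for 60 min at room temperature after NADPH regeneration addition, following 10 min compound preincubation. Normalization used 57 uM furafylline as full inhibition.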

A short description of assay [2]: NFAT Signaling Pathway (AID 444; active = well fitted curve in either direction with a large enough effect, not every such curve was filed as active;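 also: carbachol stimulus at about its EC50 of 1 µM final; % is scaled to controls: 0 for no effect and ±100 for the full control effect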). To be noted: Jurkat NFAT-bla M1, carbachol, beta-lactamase ratio, 5 h; at 17.2 µM (top of the series) unless noted. The procedure, abridged: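 Jurkat cells with NFAT-driven β-lactamase reporter and co-expressed M1 receptor, stimulated with carbachol (final 1 uM, ~EC50), compound titration, 5 h at 37 °C. CCF4 loaded 1 h at RT; 460/530 nm ratio gave %activity and AC50.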

Assay [3] is described as follows: Stat Signaling Pathway (AID 446; active = well fitted curve in either direction with a large enough effect, not every such curve was filed as active;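 also: ME-180 cervical cancer cells given 40 pM IL-6 alongside compound; SIE-controlled beta-lactamase reporter measured as 460/530 nm FRET emission ratio; % is scaled to controls: 0 for no effect and ±100 for the full control effect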). To be noted: ME-180 SIE beta-lactamase reporter, IL-6 stimulated, 5 h; at 17.2 µM (top of the series) unless noted. The method, boiled down:
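Compound effects on IL-6-induced STAT reporter activity were measured in ME-180 cells. After overnight culture, cells were co-treated with 40 pM IL-6 for 5 hrs before beta-lactamase substrate loading at room temperature.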

The target in assay [4] is Glucocorticoid receptor (Homo sapiens) (UniProt P04150). Kind of assay: GR-GFP Redistribution (AID 450;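 active = compounds whose dose series gives a full or clear partial fitted curve of increased nuclear translocation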; also: potency is read from the fitted curve at half-maximal effect).
The target is the same in assay [5]. Put plainly: GR-EFC Redistribution (AID 451; calls by dose curve; also: potency is read from the fitted curve at half-maximal effect). To be noted: CHO-K1 GR-EFC translocation, beta-gal luminescence, 2 h. The procedure, abridged:
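CHO-K1 cells expressing nuclear EA and GR-ED fragments of b-gal; compounds titrated up to 46 uM final, 2 h at 37 C. GR nuclear translocation read as complemented b-gal luminescence after 1 h RT detection.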

For assay [6], the target named is Mitogen-activated protein kinase 10 (Mus musculus) (UniProt Q61831). Kind of assay: JNK3 AlphaScreen Assay (AID 530; active = well fitted curve in either direction with a large enough effect, not every such curve was filed as active;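 also: kinase came from lysate of stimulated human HepG2 cells; signal reports phosphorylation of biotinylated GST-cJun 1-79 at Ser73 with 10 µM ATP; % is scaled to controls: 0 for no effect and ±100 for the full control effect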). The procedure, abridged: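 Activity was read by AlphaScreen after JNK3-containing HepG2 lysate (cytokine pre-activated) phosphorylated biotinylated GST-cJun with 10 uM ATP at room temperature. Phospho-Ser73 cJun antibody with Protein-A acceptor beads provided detection.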
(In general: Alpha assays give light when donor and acceptor beads are brought close together.)

Assay [7] deals with 3',5'-cyclic-AMP phosphodiesterase 4B (Homo sapiens) (UniProt Q07343). Kind of assay: qHTS Assay for Inhibitors of PDE-IV (AID 607; active = well fitted activation curve with a large enough effect in the main read-out, with a control signal flat, not every such curve was filed as active; also: % of control where 0% means no effect). The method, boiled down:
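ACTOne HEK293 cells carry a modified cAMP-gated CNG channel and express endogenous PDE4; plated 1000 cells/well, compounds up to 22.9 uM final. Membrane-potential dye fluorescence (ex 535/em 590) was read; parental cells received 10 uM forskolin + 100 uM RO 20-1724.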
A general note: In qHTS, concentration-response curves come from the screen itself.

Assay [8] concerns the target Guanine nucleotide-binding protein G(i) subunit alpha-1 (Homo sapiens) (UniProt P63096). Kind of assay: qHTS Assay for Inhibitors of RGS12 GoLoco Motif Activity (Green Fluorophore) (AID 879).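 Also: 0% = labeled peptide with Gαi1 and full inhibition = labeled peptide alone without protein; negative values mean loss of peptide binding seen as reduced polarization.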 The method, boiled down:
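A drop in FITC polarization marked displacement of the FITC-tagged RGS12 GoLoco peptide (10 nM) from Gαi1 (50 nM). Compounds were incubated 10 min at room temperature in Tris pH 7.5 buffer containing 150 mM NaCl, 0.1 mM GDP and 0.05% NP40; unlabeled peptide titration served as control.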

Assay [9] addresses Cytochrome P450 3A4 (Homo sapiens) (UniProt P08684). Put plainly: qHTS Assay for Activators of Cytochrome P450 3A4 (AID 885). Also: nearly all actives have a fitted effect of over 65% in size. The method, boiled down:
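CYP3A4 activity: Luciferin-PPXE O-dealkylation, 25uM substrate, 200mM KPO4, RT throughout. Read-out is luciferase luminescence; higher values reflect activation.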

A short description of assay [10]: qHTS Assay for Identification of Small Molecule Antagonists for NFkB Signaling Pathway (AID 895; active = well fitted inhibition curve with a large enough effect in the signal ratio, with a control signal flat, not every such curve was filed as active; the % refers to the signal ratio; also: potency is read from the fitted curve at half-maximal effect). The method, boiled down: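 ME-180 NFkB-bla cells (beta-lactamase under NFkB response element), plated overnight, treated with compound then 10 pM TNF alpha (about EC50) for 5 hrs at 37 C. LiveBLAzer FRET read at 460/530 nm emission, 405 nm excitation.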
For assay [11], the target named is Pyruvate kinase (Leishmania mexicana) (UniProt Q27686). Kind of assay: qHTS Validation Assay for Inhibitors of Leishmania Mexicana Pyruvate Kinase (AID 945).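 Also: 0% = DMSO only neutral control wells.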 The method, boiled down:
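Mutant LmPYK (E451W), 0.2 nM, plus 0.5 mM PEP and 0.1 mM ADP in 50 mM imidazole pH 7.2 containing 0.01% Tween 20 and 0.05% BSA. Incubated 1 h at room temperature; luminescence via PKLight, normalized to DMSO.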

The target of assay [12] is Pyruvate kinase PKM (Homo sapiens) (UniProt P14618). Put plainly: qHTS Assay for Activators of Human Muscle Pyruvate Kinase (AID 954; active = well fitted curve in the direction sought with a large enough effect, not every such curve was filed as active;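 also: 0% = uninhibited enzyme and -100% = no enzyme or full thiadiazolimine inhibition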). The method, boiled down: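 A coupled luminescent readout tracked ATP made from ADP by purified PKM2. Final conditions included 0.1 nM enzyme, PEP and ADP at 0.5 and 0.1 mM, pH 7.2 imidazole buffer with BSA, and a one-hour room-temperature reaction.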

The target in assay [13] is Alpha-galactosidase A (Homo sapiens) (UniProt P06280). Put plainly: Counterscreen for Glucocerebrosidase Inhibitors: qHTS Assay for Human alpha-Galactosidase at pH 4.5 (AID 992). Also: 0% is about no effect. The procedure, abridged: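 Citrate buffer pH 4.5, Tween-20 0.005%. Enzyme 2 nM, substrate 80 uM, 20 min RT. Stop pH 10. Fluorescence Ex 365/Em 440. AC50 by Hill fit.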
A general note: Counterscreens check selectivity or assay interference.

The target in assay [14] is alpha-glucosidase (Oryza sativa, rice) (UniProt Q653V4). Put plainly: Counterscreen for Glucocerebrosidase Inhibitors: qHTS Assay for Rice alpha-Glucosidase at pH 5.0 (AID 997).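 Also: 0% = full activity with enzyme and -100% = basal without enzyme.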 The procedure, abridged: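 Endpoint fluorogenic assay at pH 5.0: compounds (0.7 nM to 77 uM) titrated against 4 nM rice enzyme and 400 uM 4-MU-alpha-glucoside for 20 min at room temperature; NaOH/glycine stop, read ex 365/em 440 nm, Hill-fitted AC50.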

The target in assay [15] is Cytochrome P450 2C19 (Homo sapiens) (UniProt P33261). Kind of assay: qHTS Assay for Inhibitors and Substrates of Cytochrome P450 2C19 (AID 899). Also: potency is read from the fitted curve at half-maximal effect; nearly all actives have a fitted effect of over 60% in size. The procedure, abridged:
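Luminescent read-out of luciferin formed from Luciferin-H EGE (10uM, equal to KM). Enzyme 5nM in 50mM KPO4; compound added, 10 min at 37C, then NADPH regenerating system for 60 min at 37C. Full inhibition defined by 57uM ketoconazole.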

Assay [16] in a line: qHTS Assay for Identification of Small Molecule Agonists for Thrombopoietin (TPO) Signaling Pathway (AID 917). Also: % is scaled to controls: 0 for no effect and ±100 for the full control effect. The procedure, abridged: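 Luciferase reporter (Glycoprotein IIb promoter) in IL-3-deprived Ba/F3 cells carrying human TPO receptor; compounds co-added with 26 pM TPO, incubated 24 h, 37 C. Steadylite luminescence measured after 10 min.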
Assay [17] in a line: AP1 Signaling Pathway (AID 357; active = well fitted curve in either direction with a large enough effect, not every such curve was filed as active). As to conditions: ME-180 AP-1-bla reporter, EGF-induced, beta-lactamase ratio, 5 h; at 17.2 µM (top of the series) unless noted. The method, boiled down:
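Titration-series screen for positive or negative modulators of EC50 EGF-induced signaling in ME-180 cells carrying an AP-1-driven beta-lactamase reporter. After 5 hours at 37 degrees Celsius, CCF4 460nm/530nm emission ratio gave %Activity; AC50 values derived.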

Assay [18] has as its target Ubiquitin carboxyl-terminal hydrolase 1 (Homo sapiens) (UniProt O94782). Kind of assay: Inhibitors of USP1/UAF1: Pilot qHTS (AID 504865).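 Also: rhodamine fluorescence freed from ubiquitin-rhodamine substrate followed over time; top concentration of the series differs between compounds; % is scaled to controls: 0 for no effect and ±100 for the full control effect; nearly all actives have a fitted effect of over 35% in size.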 The method, boiled down:
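Deubiquitinase activity followed as kinetic rhodamine fluorescence release from 150 nM Ub-Rho. 1 nM USP1/UAF1 with compound, after 15 min room-temperature preincubation, in HEPES pH 7.8 buffer containing TCEP, EDTA, BSA and Tween-20.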

Assay [19] can be described thus: qHTS Assay for Identification of Small Molecule Agonists for Hypoxia Response Element Signaling Pathway (AID 914; active = well fitted activation curve with a large enough effect in the signal ratio, with a control signal flat, not every such curve was filed as active; the % refers to the signal ratio; also: potency is read from the fitted curve at half-maximal effect; as to activation: % of control where 0% means no effect). To be noted: ME-180 (cervical carcinoma) HRE-bla reporter, beta-lactamase ratio, CoCl2, 17 h; activation: stronger effect = higher value. The method, boiled down: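 Reporter activity (beta-lactamase, CCF4 460nm/530nm ratio) in HRE-bla ME-180 cells is recorded after 17 h compound exposure with EC50 CoCl2 at 37 degrees Celsius. AC50 values come from titration data.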

The nature of assay [20]: Confirmation and Secondary Assay for Modulators of Hemoglobin Beta Chain Splicing at IVS2 705 locus (AID 930).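 Also: GFP fluorescence per well restored by corrected splicing of the IVS2-705 intron in EGFP; potency is read from the fitted curve at half-maximal effect.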 The procedure, abridged:
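Stable HeLa line with EGFP disrupted by mutant beta-globin intron 2 (705). Overnight attachment, then 2 days of compound at 37C, 5% CO2. Signal: peak GFP intensity summed over objects 5-250 µm.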

The target of assay [21] is Cytochrome P450 2C9 (Homo sapiens) (UniProt P11712). Put plainly: qHTS Assay for Inhibitors and Substrates of Cytochrome P450 2C9 (AID 883). Also: potency is read from the fitted curve at half-maximal effect; nearly all actives have a fitted effect of over 60% in size. The method, boiled down: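 10nM CYP2C9 + 100uM Luciferin-H (=KM), 25mM KPO4; cpd 10 min 37C; NADPH regen, 60 min 37C; stop/detect with P450 Glo-Buffer 20 min; luminescence. Norm. to 57uM sulphaphenazole as full inhibition.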
The target in assay [22] is Cytochrome P450 3A4 (Homo sapiens) (UniProt P08684). Kind of assay: qHTS Assay for Inhibitors and Substrates of Cytochrome P450 3A4 (AID 884). Also: potency is read from the fitted curve at half-maximal effect; nearly all actives have a fitted effect of over 50% in size. The method, boiled down: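 Luminescent readout of luciferin produced by CYP3A4 (20 nM) dealkylation of Luciferin-PPXE, 25 uM (its KM). NADPH-driven reaction ran 60 min at RT after 10 min compound preincubation; data scaled to 57 uM ketoconazole as 100% inhibition.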

Assay [23] concerns the target Tumor susceptibility gene 101 protein (Homo sapiens) (UniProt Q99816). Put plainly: qHTS Assay for Iinhibitors of HIV-1 Budding by Blocking the Interaction of PTAP/TSG101: Hit Validation (AID 651600). Also: potency is read from the fitted curve at half-maximal effect; nearly all actives have a fitted effect of over 70% in size. The procedure, abridged: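 FITC-PTAP peptide (50 nM final) binding to Tsg101 binding domain (10 uM final) was measured by polarization after 20 min at r.t. with compounds, in 10 mM HEPES pH 7.5 buffer with 0.15 M NaCl and 0.01% Tween 20.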

A number with no mark means an inactive call. Records with an inconclusive call do not appear. Active and inactive are the calls of the source. Unless noted, calls follow the shape of the dose curve; as a rule, active = well fitted curve in the direction sought with a large enough effect; inconclusive = small, poorly fitted or top-dose-only effect, or another doubt; inactive = no such curve, though single readings can be large; an effect the other way counts as inactive or inconclusive.

Chain of Alpha-galactosidase A (Homo sapiens) (P06280 whole entry, looked up): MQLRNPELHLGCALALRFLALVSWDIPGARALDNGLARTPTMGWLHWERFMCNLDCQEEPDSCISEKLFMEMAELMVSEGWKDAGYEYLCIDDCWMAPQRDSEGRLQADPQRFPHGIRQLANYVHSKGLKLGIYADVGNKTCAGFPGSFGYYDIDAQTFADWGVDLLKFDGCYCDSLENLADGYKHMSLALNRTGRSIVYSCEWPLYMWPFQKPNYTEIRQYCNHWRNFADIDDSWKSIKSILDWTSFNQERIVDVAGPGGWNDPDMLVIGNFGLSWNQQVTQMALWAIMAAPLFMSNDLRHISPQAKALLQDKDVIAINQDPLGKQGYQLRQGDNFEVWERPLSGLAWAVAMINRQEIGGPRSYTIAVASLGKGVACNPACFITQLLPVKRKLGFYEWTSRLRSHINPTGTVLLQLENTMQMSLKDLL
Chain of Cytochrome P450 1A2 (Homo sapiens) (P05177 whole entry, looked up): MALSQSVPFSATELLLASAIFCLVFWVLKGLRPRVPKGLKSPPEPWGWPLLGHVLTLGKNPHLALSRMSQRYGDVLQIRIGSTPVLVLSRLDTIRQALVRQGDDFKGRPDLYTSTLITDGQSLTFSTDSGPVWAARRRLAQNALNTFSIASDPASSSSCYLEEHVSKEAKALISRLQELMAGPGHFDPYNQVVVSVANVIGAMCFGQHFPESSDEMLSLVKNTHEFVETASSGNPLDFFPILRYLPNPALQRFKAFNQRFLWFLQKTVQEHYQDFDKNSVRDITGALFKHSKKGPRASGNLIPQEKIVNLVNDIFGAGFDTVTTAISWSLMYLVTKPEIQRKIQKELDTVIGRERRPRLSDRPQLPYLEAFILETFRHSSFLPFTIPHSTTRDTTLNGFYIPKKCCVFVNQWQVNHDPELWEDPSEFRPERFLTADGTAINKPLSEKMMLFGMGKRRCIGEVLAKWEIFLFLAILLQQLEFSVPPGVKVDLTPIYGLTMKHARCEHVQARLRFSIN
Chain of Pyruvate kinase (Leishmania mexicana) (Q27686 2-499 E452W): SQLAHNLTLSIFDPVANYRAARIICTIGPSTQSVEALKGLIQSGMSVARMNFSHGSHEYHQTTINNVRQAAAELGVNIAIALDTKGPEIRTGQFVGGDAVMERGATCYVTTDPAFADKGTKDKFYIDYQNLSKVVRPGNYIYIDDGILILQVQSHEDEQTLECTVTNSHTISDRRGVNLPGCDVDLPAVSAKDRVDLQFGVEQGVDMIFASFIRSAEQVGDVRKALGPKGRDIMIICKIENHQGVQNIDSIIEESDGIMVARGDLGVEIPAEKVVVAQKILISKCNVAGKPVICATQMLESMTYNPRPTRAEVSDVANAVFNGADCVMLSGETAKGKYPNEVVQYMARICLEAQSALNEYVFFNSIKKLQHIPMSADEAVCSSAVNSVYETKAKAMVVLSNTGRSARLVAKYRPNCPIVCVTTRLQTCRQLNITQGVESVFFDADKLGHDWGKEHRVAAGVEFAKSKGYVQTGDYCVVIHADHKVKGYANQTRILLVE
Chain of Pyruvate kinase PKM (Homo sapiens) (P14618 whole entry, looked up): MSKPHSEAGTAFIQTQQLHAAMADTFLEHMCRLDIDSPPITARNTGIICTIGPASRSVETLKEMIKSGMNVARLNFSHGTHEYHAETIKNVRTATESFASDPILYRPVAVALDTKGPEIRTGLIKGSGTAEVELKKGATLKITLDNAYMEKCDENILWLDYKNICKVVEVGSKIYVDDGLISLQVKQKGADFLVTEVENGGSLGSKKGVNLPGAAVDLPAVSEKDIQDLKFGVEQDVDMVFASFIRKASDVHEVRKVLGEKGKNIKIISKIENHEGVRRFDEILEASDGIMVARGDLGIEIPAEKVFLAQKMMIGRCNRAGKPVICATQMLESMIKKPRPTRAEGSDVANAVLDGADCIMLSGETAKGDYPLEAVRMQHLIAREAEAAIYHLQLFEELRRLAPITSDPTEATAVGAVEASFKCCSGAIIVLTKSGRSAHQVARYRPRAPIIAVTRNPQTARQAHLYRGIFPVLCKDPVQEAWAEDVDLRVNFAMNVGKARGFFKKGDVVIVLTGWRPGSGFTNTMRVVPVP
Chain of Glucocorticoid receptor (Homo sapiens) (P04150 whole entry, looked up): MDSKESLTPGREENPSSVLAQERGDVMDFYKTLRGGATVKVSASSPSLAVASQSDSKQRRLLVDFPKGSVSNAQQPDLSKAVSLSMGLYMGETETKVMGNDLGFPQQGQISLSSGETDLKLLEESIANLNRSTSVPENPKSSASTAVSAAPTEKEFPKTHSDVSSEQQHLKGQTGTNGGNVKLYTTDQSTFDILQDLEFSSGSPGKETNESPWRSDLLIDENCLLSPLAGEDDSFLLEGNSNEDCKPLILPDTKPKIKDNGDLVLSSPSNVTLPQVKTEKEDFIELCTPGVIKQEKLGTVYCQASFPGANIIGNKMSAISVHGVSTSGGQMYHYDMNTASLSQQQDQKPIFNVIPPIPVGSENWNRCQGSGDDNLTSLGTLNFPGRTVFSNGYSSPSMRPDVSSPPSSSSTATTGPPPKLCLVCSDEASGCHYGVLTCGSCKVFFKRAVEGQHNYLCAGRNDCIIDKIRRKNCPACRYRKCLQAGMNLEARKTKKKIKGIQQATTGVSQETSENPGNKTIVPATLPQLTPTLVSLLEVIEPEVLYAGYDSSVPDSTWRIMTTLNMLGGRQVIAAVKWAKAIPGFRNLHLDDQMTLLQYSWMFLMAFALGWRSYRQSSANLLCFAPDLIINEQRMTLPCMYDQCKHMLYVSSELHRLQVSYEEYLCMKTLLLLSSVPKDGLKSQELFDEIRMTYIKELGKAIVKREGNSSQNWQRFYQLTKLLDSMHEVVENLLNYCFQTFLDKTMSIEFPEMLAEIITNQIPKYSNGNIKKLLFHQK
Chain of 3',5'-cyclic-AMP phosphodiesterase 4B (Homo sapiens) (Q07343 whole entry, looked up): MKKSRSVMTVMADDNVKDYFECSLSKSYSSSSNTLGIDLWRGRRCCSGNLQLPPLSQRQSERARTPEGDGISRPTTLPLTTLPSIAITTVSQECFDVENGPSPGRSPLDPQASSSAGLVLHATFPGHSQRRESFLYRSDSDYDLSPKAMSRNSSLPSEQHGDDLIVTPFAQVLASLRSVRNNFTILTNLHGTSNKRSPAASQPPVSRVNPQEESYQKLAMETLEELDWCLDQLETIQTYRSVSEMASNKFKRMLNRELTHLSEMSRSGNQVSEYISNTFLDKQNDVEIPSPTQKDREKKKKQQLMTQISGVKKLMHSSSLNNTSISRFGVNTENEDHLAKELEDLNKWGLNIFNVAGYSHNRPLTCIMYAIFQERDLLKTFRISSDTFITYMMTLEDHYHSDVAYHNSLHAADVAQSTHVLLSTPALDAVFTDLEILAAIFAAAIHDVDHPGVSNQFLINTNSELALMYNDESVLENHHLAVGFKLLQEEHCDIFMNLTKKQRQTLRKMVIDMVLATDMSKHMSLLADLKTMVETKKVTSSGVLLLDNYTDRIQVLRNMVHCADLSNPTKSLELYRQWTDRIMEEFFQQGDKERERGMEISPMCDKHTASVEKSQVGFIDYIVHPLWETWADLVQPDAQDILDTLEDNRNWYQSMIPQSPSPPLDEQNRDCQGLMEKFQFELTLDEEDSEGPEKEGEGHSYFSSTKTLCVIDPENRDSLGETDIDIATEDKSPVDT
Chain of Cytochrome P450 3A4 (Homo sapiens) (P08684 whole entry, looked up): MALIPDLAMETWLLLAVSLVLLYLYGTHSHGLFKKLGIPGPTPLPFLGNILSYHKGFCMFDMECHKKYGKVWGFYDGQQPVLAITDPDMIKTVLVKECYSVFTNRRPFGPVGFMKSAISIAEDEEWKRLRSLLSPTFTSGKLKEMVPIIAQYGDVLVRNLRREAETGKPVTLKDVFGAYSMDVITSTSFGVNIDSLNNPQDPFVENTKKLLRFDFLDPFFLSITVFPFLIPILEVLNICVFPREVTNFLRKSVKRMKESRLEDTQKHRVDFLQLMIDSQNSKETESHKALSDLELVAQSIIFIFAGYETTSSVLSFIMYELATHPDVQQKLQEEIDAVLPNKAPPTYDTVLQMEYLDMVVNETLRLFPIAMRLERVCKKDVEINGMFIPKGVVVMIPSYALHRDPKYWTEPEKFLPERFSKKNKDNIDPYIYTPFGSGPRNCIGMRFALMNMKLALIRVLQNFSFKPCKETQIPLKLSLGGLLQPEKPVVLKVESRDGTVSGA
Chain of Guanine nucleotide-binding protein G(i) subunit alpha-1 (Homo sapiens) (P63096 whole entry, looked up): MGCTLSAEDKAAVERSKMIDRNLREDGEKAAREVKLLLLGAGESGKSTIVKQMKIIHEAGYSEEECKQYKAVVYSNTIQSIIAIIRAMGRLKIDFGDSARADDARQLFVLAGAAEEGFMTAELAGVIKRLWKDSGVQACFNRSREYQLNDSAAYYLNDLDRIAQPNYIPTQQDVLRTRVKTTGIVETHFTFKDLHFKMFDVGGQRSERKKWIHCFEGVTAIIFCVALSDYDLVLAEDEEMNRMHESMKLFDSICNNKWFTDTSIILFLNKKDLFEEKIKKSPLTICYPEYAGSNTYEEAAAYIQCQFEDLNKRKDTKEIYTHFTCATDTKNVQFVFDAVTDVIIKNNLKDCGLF
Chain of Cytochrome P450 2C19 (Homo sapiens) (P33261 whole entry, looked up): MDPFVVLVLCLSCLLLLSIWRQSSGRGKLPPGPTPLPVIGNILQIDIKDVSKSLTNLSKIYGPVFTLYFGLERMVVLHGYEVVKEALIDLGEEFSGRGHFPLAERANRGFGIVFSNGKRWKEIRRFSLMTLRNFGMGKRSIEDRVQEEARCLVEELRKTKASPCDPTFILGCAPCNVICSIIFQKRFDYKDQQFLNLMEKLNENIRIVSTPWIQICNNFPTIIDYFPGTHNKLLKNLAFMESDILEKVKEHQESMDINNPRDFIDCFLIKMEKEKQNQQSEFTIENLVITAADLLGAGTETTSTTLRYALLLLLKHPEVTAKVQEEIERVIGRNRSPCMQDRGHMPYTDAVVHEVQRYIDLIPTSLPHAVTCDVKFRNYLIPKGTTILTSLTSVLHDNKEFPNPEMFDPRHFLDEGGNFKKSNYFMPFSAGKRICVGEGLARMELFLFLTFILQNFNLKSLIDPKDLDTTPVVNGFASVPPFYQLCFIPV

With `C[C@H](N)C1CCC(C(=O)Nc2ccncc2)CC1` (some centres not stated), the Potency result in assay [1], in assay [6], in [7], in assay [9] and in assay [11] was “inactive” in each case. In assay [2], the activity change, negative = inhibition is 3.2% [at 38 µM]. In assay [3], the activity, negative = inhibition is -8.56% [at 38 µM]. For the same molecule, the Potency was > 46 µM in assay [4], > 46 µM in assay [5] and 7.94 µM (active) in [10]. The molecule was called inactive in assay [8], in assay [12], in [13] and in [14].

Consider `CCCCC[C@H](O)c1cccc(OCc2ccc3ccccc3n2)c1`, for which the Potency is 0.794 µM (active) in [1], > 46 µM in assay [4], > 46 µM in assay [5] and 6.31 µM (active) in [15]. In addition, the activity, negative = inhibition in assay [3] is -0.505% [at 38 µM]. For the same molecule, the Potency entry in [6], in assay [9], in assay [16] and in assay [11] was “inactive” each time. The molecule was called inactive in [8], in assay [12], in [13] and in assay [14].

For the molecule `CCOC(=O)C1=C(N)c2ccccc2CC1C(C)C` (configuration not stated), the activity change, negative = inhibition in assay [17] was -3.93%. Moreover, the Potency in assay [4] was > 20.6 µM.

In the case of `COc1cc(/C=C\C(=O)N2CCC=CC2=O)cc(OC)c1OC`, the Potency is 0.2 µM (active) in assay [1], > 20.6 µM in [4] and > 20.6 µM in assay [5]. Besides, the activity change, negative = inhibition in [2] was -142% (active). Further, the activity, negative = inhibition in [3] was -101% (active). For the same molecule, the Potency result in assay [6] and in assay [18] was “inactive” throughout.

As for `OC[C@@H]1O[C@@H](n2cnc3cncnc32)[C@@H](O)[C@H]1O`, the Potency result in assay [1], in assay [6], in assay [7], in assay [16] and in assay [11] was “inactive” in each case. In addition, the activity change, negative = inhibition in [2] was -10.9% [at 38 µM]. The activity, negative = inhibition in [3] is -14.6% [at 38 µM]. Also, the Potency in assay [4] was > 46 µM; in assay [5] it was > 46 µM; in [20] it was 12.6 µM (active). In addition, the call in assay [8], in assay [12], in [13] and in assay [14] was inactive. The activation in assay [19] is 4.26%.

On to `CN(C)c1ccc(-c2nn3c(-c4ccc(Cl)cc4)nnc3s2)cc1`, for which the activity change, negative = inhibition in assay [17] is 21.4%. Also, the results for the Potency in assay [4] and in [19] were > 20.6 µM and 10 µM (active), respectively.

`CC(C)(C)c1nnc2sc(SCC(=O)c3ccccc3)nn2c1=O`: the activity change, negative = inhibition in [17] was 2.49%. Also, the Potency in assay [4] is > 20.6 µM.

As for `Cc1c([C@H]2[C@@H](CC#N)C2(C)C)c2ccccc2n1C`, the activity change, negative = inhibition in [17] is -11.6%. Also, the Potency in [4] was > 20.6 µM.

`C#CCN1C(C)=C(C(=O)OC)[C@@H](c2cccc([N+](=O)[O-])c2)C(C(=O)OCC)=C1C`: the Potency in [1] was 12.6 µM (active); in [4] it was > 46 µM; in assay [5], > 46 µM; in assay [21] it was 0.316 µM (active); in assay [22], 3.16 µM (active); in assay [10], 3.55 µM (active). In [3], the activity, negative = inhibition is -3.77% [at 38 µM]. The Potency result in [6], in assay [7], in assay [9], in [16] and in assay [11] was “inactive” each time. In addition, the molecule was called inactive in assay [8], in assay [12], in assay [13] and in [14].

Regarding `CCN1CC=C2C(C#N)=C(N)C(C#N)(C#N)[C@H](c3cccc(OC)c3OC)[C@H]2C1`, the activity change, negative = inhibition in [17] was 9.63%. The values for the Potency in [4] and in assay [23] were > 20.6 µM and 29.1 µM (active), respectively.
